Most compounds without a hit are left out; they make up all but 3.3% or so of the library.
USP1-UAF1 inh: Inhibitors of USP1/UAF1: Primary Screen; 390,000 tested, 0.23% active; AID 743255, 2014; recombinant USP1/UAF1, Ub-Rhodamine cleavage fluorescence; Potency, µM (series often up to 57.1 µM), for the others: top-dose activity change, negative = inhibition, actives largely listed as inhibitors; Ubiquitin carboxyl-terminal hydrolase 1 (Homo sapiens), O94782; also: potency is read from the fitted curve at half-maximal effect; nearly all actives have a fitted effect of over 60% in size
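In this screen, compounds sit with the deubiquitinase complex (1nM) for 15 min at room temperature before Ub-Rho is added at 150nM final. Fluorescence rise is then followed for 6 reads every 60 seconds.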
PLK1 PBD inh: qHTS for Inhibitors of PLK1-PDB (polo-like kinase 1 - polo-box domain): Primary Screen. 360,000 tested, 2.8% active. Potency, µM, for the others: max response, negative = inhibition, actives largely listed as inhibitors. Plk1 PBD binding of FITC phosphopeptide, fluorescence polarization. Serine/threonine-protein kinase PLK1 (Homo sapiens), P53350; also: potency is read from the fitted curve at half-maximal effect; series mostly up to about 57 µM; nearly all actives have a fitted effect of over 65% in size
USP2a inh: qHTS Assay for Inhibitors of Ubiquitin-specific Protease USP2a Using CHOP2 as the Reporter; 330,000 tested, 0.01% active; USP2 core, Ub-CHOP2 coupled fluorogenic reporter, 485/531; Potency, µM (series often up to 38.3 µM), for inactives: top-dose activity change, negative = inhibition, usual class: inhibitors; Ubiquitin carboxyl-terminal hydrolase 2 (Homo sapiens), O75604;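 also: potency is read from the fitted curve at half-maximal effect; plate controls were DMSO wells for no effect and full inhibition by NEM control for full effect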
Target sequence (O75604 whole entry, looked up): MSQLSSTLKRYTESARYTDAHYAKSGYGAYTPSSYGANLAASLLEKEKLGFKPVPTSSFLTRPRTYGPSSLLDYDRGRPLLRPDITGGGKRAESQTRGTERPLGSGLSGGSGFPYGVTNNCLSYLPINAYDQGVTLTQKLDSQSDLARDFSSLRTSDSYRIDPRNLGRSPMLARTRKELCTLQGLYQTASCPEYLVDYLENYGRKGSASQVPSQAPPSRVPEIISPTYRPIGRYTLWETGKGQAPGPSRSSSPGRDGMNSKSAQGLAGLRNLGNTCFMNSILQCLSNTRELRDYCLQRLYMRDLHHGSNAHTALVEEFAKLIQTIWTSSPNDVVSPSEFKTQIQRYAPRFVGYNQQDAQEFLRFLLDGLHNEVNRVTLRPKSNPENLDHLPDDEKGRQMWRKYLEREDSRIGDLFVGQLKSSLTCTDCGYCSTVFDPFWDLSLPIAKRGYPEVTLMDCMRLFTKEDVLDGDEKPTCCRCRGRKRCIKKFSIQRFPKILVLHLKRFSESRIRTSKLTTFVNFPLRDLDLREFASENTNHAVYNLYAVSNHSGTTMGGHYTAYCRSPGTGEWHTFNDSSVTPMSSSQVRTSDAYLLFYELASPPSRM
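USP2 core (10nM final) preincubated 30min RT with compound in 20mM Tris-HCl pH 8.0, 2mM CaCl2, 2mM beta-mercaptoethanol, 0.05% CHAPS; 25nM Ub-CHOP2 plus 25nM reporter substrate added, fluorescence (Ex485/Em531) read after 60min.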
WRN helicase inh: qHTS for Inhibitors of WRN Helicase | Bifunctional 3'-5' exonuclease/ATP-dependent helicase WRN (Homo sapiens), Q14191 | WRN helicase unwinding, fluorescent forked duplex, kinetic | Potency, µM (series often up to 114 µM), without a hit: at the highest dose activity change, negative = inhibition, hits mostly inhibitors | 360,000 tested, 0.46% active; also: potency is read from the fitted curve at half-maximal effect; nearly all actives have a fitted effect of over 55% in size
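Kinetic red-fluorescence monitoring (525/598 nm) tracks WRN helicase activity after 100 nM fluorophore-quencher forked duplex and 2 mM ATP are added to 20 nM enzyme pretreated 15 min at room temperature with compound.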
PI5P4Ka inh: qHTS for Inhibitors of phosphatidylinositol 5-phosphate 4-kinase (PI5P4K) | Phosphatidylinositol 5-phosphate 4-kinase type-2 alpha (Homo sapiens), P48426 | PI5P4Kalpha enzyme, ADP-Glo luminescence, 60 min; hits give low values | max response, % | 330,000 tested, 1.2% active | AID 652105, 2013; active = max response of -50% or lower; inconclusive = between -30% and -50%; inactive = -30% or higher; also: value at the top dose of about 77 µM
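Controls without substrate or without enzyme flank wells where PI5P4Kalpha converts substrate using 5 microM ATP (final). Incubation lasts 60 minutes at room temperature; ADP formed is read by ADP-Glo luminescence.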
Starred values were filed as active, the others as inactive; ? = inconclusive; nt = no result shown; [ ] = dose if it differs, or a comment. Unless noted, calls follow the shape of the dose curve; as a rule, active = well fitted curve in the direction sought with a large enough effect; inconclusive = small, poorly fitted or top-dose-only effect, or another doubt; inactive = no such curve, though single readings can be large; an effect the other way counts as inactive or inconclusive. Unless noted, % is scaled to controls: 0 for no effect and ±100 for the full control effect.

SMILES	USP1-UAF1 inh	PLK1 PBD inh	USP2a inh	WRN helicase inh	PI5P4Ka inh
C=CCn1c(SCc2c(C)noc2C)nc2cc(C(=O)O)ccc2c1=O	-16%	-4%	-1%	1%	nt
COc1ccc2oc(=O)c(C(=O)N3CCN(C(=O)c4ccco4)CC3)cc2c1	-23%	30µM*	-1%	7%	2
O=c1cc(-c2ccc(C3CCCCC3)cc2)[nH][nH]1	?	24µM*	-14%	-22%	-22
CCN1CCN(C(=S)c2ccc([N+](=O)[O-])cc2)CC1	1%	12µM*	0%	-23%	-16
CC(C)CCNC(=O)c1onc(CSc2ccccn2)c1C(=O)NCCC(C)C	-1%	27µM*	nt	-19%	-2
CCC1=Nc2cc(C(=O)NC3CCCC3)ccc2Sc2ccc(Br)cc21	-32%	nt	nt	nt	nt
O=C(Nc1ccc(Cl)c(C(F)(F)F)c1)C(Cc1ccccc1)NS(=O)(=O)c1cccc2nsnc12 (stereo unspecified)	-26%	nt	nt	nt	nt
C=CCOc1nc2c(c(=O)n(C)c(=O)n2C)n1Cc1ccccc1	-2%	-17%	-1%	2%	3
CC(NC(=O)Cn1ncc(Cl)c(Cl)c1=O)C12CC3CC(CC(C3)C1)C2 (stereo unspecified)	-8%	?	0%	-17%	-64*
CC(=O)c1c(OCC(=O)O)ccc2c(C)cc(=O)oc12	1%	-6%	nt	8%	nt
CCc1nnc(NC(=O)CSc2nccn2-c2cccc(C)c2C)s1	-2%	-6%	3%	-9%	-1
Cc1c(C(=O)N(Cc2ccccc2)C(C)C)oc2ccc(S(=O)(=O)N3CCOCC3)cc12	-25%	30µM*	2%	-4%	0
Cc1ccc2nc(SC(Cc3cc(Cl)ccc3Cl)C(=O)O)[nH]c2c1 (stereo unspecified)	-29%	nt	nt	nt	nt
C=CCn1c(=O)c2c(nc(Br)n2Cc2ccccc2Cl)n(C)c1=O	1%	30µM*	1%	2%	-5
Clc1ccc(-c2nnc(-c3ccc(Br)cc3)c(N3CCSCC3)n2)cc1	-19%	0%	0%	2%	nt
COc1ccccc1/C(C)=N/NC(=O)c1nnn(-c2nonc2N)c1C(C)C	-5%	12µM*	0%	-8%	-24
CCOc1ccc(C(=O)NC(=S)Nc2cccnc2)cc1[N+](=O)[O-]	1%	6µM*	3%	-11%	-27
COc1ccc2[nH]c(C)c(CCN3C(=O)C4CC=CCC4C3=O)c2c1 (stereo unspecified)	-8%	21µM*	0%	3%	0
CC(C)(c1cc(Br)c(O)c(Br)c1)c1cc(Br)c(O)c(Br)c1	-22%	27µM*	-2%	?	?
CN1CCN(Cc2nc3ccccc3c(=O)n2Cc2nc(-c3cccc([N+](=O)[O-])c3)cs2)CC1	-17%	27µM*	-11%	-36%	-29
COc1cc2c(cc1OC)C1O[C@](c3ccsc3)(C2)Oc2c1c(=O)oc1ccc(F)cc21	nt	nt	-1%[7.66 µM]	nt	nt
O=c1oc2ccccc2cc1-c1nc(-c2cccs2)cs1	265%	11µM*	23%	6%	nt
Cc1ccc2c(=O)cc(C(=O)Nc3sc4c(c3C(=O)NCC3CCCO3)CCCC4)oc2c1C (stereo unspecified)	-6%	nt	nt	nt	nt
COC(=O)c1ccc2nc(-c3ccco3)c(Cc3cccc(Cl)c3)n2c1	nt	-29%	nt	-10%	-8
CCOC(=O)c1ccc(-n2c(=S)sc3c(=O)[nH]c(C)nc32)cc1	-17%	5.3µM*	-2%	-13%	nt
SMILES	USP1-UAF1 inh	PLK1 PBD inh	USP2a inh	WRN helicase inh	PI5P4Ka inh
COc1ccc(OCC(=O)Nc2c(C(=O)N3CCN(C)CC3)oc3ccccc23)cc1	-16%	30µM*	5%	-6%	-6
COc1cc2c3nnc(-c4ccc(F)cc4)c-3cn(Cc3ccccc3)c2cc1OC	32µM*	7%	0%	-5%	-3
Cc1ccc2nc(N3C(=O)C(O)=C(C(=O)c4ccc(C)o4)C3c3cccc(O)c3)sc2c1 (stereo unspecified)	-19%	?	1%	?	-58*
N/C(=N\OC(=O)CCCc1ccccc1)c1ccccn1	-3%	-7%	0%	-1%	6
CCOC1=C2[C@H](c3ccccc3Cl)N(S(=O)(=O)c3ccc(C)cc3)C[C@H]2C(C#N)(C#N)C(C#N)(C#N)C1	nt	27µM*	nt	-14%	-62*
O=C(O)c1ccc2c(c1)C(=O)N(CCc1c[nH]c3ccccc13)C2=O	-2%	-11%	-2%	-13%[57.1 µM]	-69*
CN(C)S(=O)(=O)c1ccc(-c2csc(N/N=C/c3ccco3)n2)cc1	-4%	-12%	0%	-10%	?
O=C1C=C(C2OC(CO)C(O)C2O)C(=O)N1 (stereo unspecified)	-10%	?	nt	-5%	-54*
Cc1cc(=O)[nH]c2nnc(SCC(N)=O)n12	-22%	nt	nt	nt	nt
O=C(CNC(=O)c1ccccc1F)NCCOc1ccccc1Cl	-11%	27µM*	1%	-1%	-6
COc1ccc(-c2nc3scc(CCNS(=O)(=O)c4c(C)cc(C)cc4C)n3n2)cc1OC	-15%	nt	nt	nt	nt
CCOc1cc(/C=C2\N=C(SCC)SC2=O)cc([N+](=O)[O-])c1OC(C)=O	-13%	27µM*	0%	-22%	-68*
CC1C(=O)NN=C1C(=O)N/N=C/c1ccco1 (stereo unspecified)	5%	27µM*	-1%	7%[57.1 µM]	-7
COc1ccc(CN2CCNC(=O)C2CC(=O)N(C)Cc2nccs2)c(OC)c1 (stereo unspecified)	-15%	27µM*	0%	-1%	2
O=C(N/N=C/c1ccc(OC(=O)c2cccs2)cc1)c1ccc(F)cc1	-7%	-9%	3%	-7%	-1
COc1ccc(C2=CC3=C(Br)C(=O)C(C)(OC(=O)c4ccco4)C(=O)C3=CO2)cc1 (stereo unspecified)	25µM*	9.5µM*	6%	45µM*	-74*
Cc1ccc(C(=O)N2c3nc(-c4ccco4)nn3C3(CCCCC3)[C@@H]3CCCC[C@@H]32)cc1	6%	nt	nt	nt	nt
Cc1ccc(/C=N/n2cnc3sc(C)c(C)c3c2=O)o1	-10%	21µM*	1%	7%	-13
O=C(Nc1ccc2c(c1)CCCN2C(=O)c1cccs1)c1ccccc1	-7%	21µM*	0%	-20%	-4
O=C(NCc1ccco1)c1cccs1	-13%	-11%	3%	-33%[57.1 µM]	-15
Cc1cccc(CNC(=O)CN2CC(C)Sc3ccccc32)c1 (stereo unspecified)	-33%	nt	nt	nt	nt
CNC(=S)N1CCC(NC(=O)C23CC4CC(CC(C4)C2)C3)CC1	-3%	8.4µM*	8%	8%[57.1 µM]	-25
CCCSc1nnc(NC(=O)CSc2nc3[nH]c(=O)cc(O)c3s2)s1	-27%	-9%	0%	-10%	-72*
Cc1ccnc(N/C=C(\C#N)c2nc(-c3cccc(Br)c3)cs2)c1	22µM*	-19%	?	-25%	nt

Source: PubChem BioAssay (National Center for Advancing Translational Sciences (NCATS))
